The record followed here is PubChem BioAssay (Tox21).

Records with an inconclusive call do not appear. Active and inactive are the calls of the source. Unless noted, calls follow the shape of the dose curve; as a rule, active = well fitted curve in the direction sought with a large enough effect in the repeat runs; inconclusive = weak or mixed curves; inactive = no such curve, though single readings can be large; an effect the other way counts as inactive or inconclusive.

Test [1] can be described thus: qHTS assay to identify small molecule antagonists of the androgen receptor (AR) signaling pathway using the MDA cell line in the presence of 0.5 nM R1881 - cell viability counter screen (AID 1259242). Also: nearly all actives have a fitted effect of over 45% in size. Also: potency is read from the fitted curve at half-maximal effect. The procedure, abridged:
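MDA-kb2 cells (human breast carcinoma, stably carrying MMTV-luciferase reporter) were exposed to compounds with 0.5 nM R1881 (final) for 16 hr at 37C, 0% CO2; viability then read as live-cell protease fluorescence (CellTiter-Fluor, 30 min) in the same wells.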
In general terms: qHTS replaces the single test concentration by a dilution series.

Test [2] has as its target Estrogen receptor (Homo sapiens) (UniProt P03372). The test is described as follows: qHTS assay to identify small molecule antagonists of the estrogen receptor alpha (ER-alpha) signaling pathway using the BG1 cell line in the presence of 0.1 nM 17-beta-estradiol (AID 1259244). Also: nearly all actives have a fitted effect of over 50% in size. Also: potency is read from the fitted curve at half-maximal effect. The procedure, abridged: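 VM7Luc4E2 cells (endogenous full-length ER-alpha, stable 4xERE-luciferase) were grown 5 days in phenol red-free medium with charcoal-stripped FBS, then exposed 22 h at 37C to compounds plus 0.1 nM (final) 17beta-estradiol; ONE-Glo luminescence read-out.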

Test [3] can be described thus: qHTS assay to identify small molecule phospholipidosis (PLD) inducers (AID 1259344; active = well fitted curve in the direction sought with a large enough effect; an effect the other way counts as inactive or inconclusive). The procedure, abridged: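 Phospholipidosis is scored by imaging LipidTOX-stained pits in HepG2 cells exposed to compound for 24 h at 37 C; pit counts and integrated intensities per well and per cell serve as outputs.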
Test [4] can be described thus: qHTS assay to identify small molecule HDAC inhibitors (AID 1259364). Also: top concentration of the series differs between compounds; nearly all actives have a fitted effect of over 45% in size. An outline of the steps: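 Wild-type HCT-116 cells were plated overnight, exposed to compounds for 2 h at 37 °C, then given HDAC-Glo class I/II luminogenic reagent for 30 min at room temperature before luminescence was read.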
Test [5] is described as follows: qHTS assay to identify small molecule HDAC inhibitors - cell viability counter screen (AID 1259365). Also: series mostly up to about 92 µM; nearly all actives have a fitted effect of over 50% in size. An outline of the steps:
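Following a 2hr exposure of overnight-plated wild-type HCT-116 cells to DMSO-delivered compounds, CellTiter-Glo was added and luminescence recorded after 30min at room temperature.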

Test [6] in a line: qHTS assay to identify small molecule agonists of the sonic hedgehog signaling (Shh) pathway - cell viability counter screen (AID 1259366). Also: nearly all actives have a fitted effect of over 50% in size. Also: potency is read from the fitted curve at half-maximal effect. An outline of the steps: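 After a 4hr attachment at 37C, NIH/3T3 cells bearing an integrated Gli1-driven luciferase reporter were dosed with compounds. Treatment lasted 24hr, with the final hour including CellTiter-Fluor for a fluorescence viability measurement.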

The nature of test [7]: qHTS assay to identify small molecule antagonists of the sonic hedgehog signaling (Shh) pathway - cell viability counter screen (AID 1259367). Also: nearly all actives have a fitted effect of over 55% in size. Also: potency is read from the fitted curve at half-maximal effect. The procedure, abridged: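 Cells: 3T3 Gli1-Luc, 2,000/well, 4 hr pre-incubation. Compounds in DMSO, then conditioned medium. Incubation 24 hr, 37C, 5% CO2. CellTiter-Fluor at 23 hr, 1 hr, fluorescence.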
A short description of test [8]: qHTS assay to identify small molecule agonists of the sonic hedgehog signaling (Shh) pathway (AID 1259368; calls by dose curve; also: series mostly up to about 92 µM; nearly all actives have a fitted effect of over 15% in size). The procedure, abridged:
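NIH/3T3-derived 3T3Gli1-Luc cells carrying a stably integrated Gli1 response element–firefly luciferase reporter were plated, left 4 hr at 37 C, then given compounds in DMSO for 24 hr. Luminescence was read 30 min after adding luciferase reagent.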

The nature of test [9]: qHTS assay to identify small molecule antagonists of the sonic hedgehog signaling (Shh) pathway (AID 1259369; calls by dose curve; also: nearly all actives have a fitted effect of over 45% in size; also: potency is read from the fitted curve at half-maximal effect). An outline of the steps: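 NIH/3T3-derived 3T3Gli1-Luc cells with stably integrated Gli1-Luc reporter were preincubated 4hr at 37 C, then given compounds in DMSO plus Shh conditioned medium and incubated 24hr. Firefly luciferase luminescence read after 30min reagent at room temperature.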

Test [10] addresses Estrogen receptor beta (Homo sapiens) (UniProt Q92731). The test is described as follows: qHTS assay to identify small molecule agonists of the estrogen receptor beta (ER-beta) signaling pathway (AID 1259377; active = well fitted activation curve with a large enough effect in the signal ratio in the repeat runs, not every such curve was filed as active; the % refers to the signal ratio). An outline of the steps:
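In HEK293T cells bearing a UAS-beta-lactamase reporter under ER-beta control, DMSO-delivered compounds were incubated for 16 hr at 37C. Activity was detected as fluorescence 2 hours after LiveBLAzer B/G FRET substrate addition.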

Test [11] has the same target. As to the kind of experiment: qHTS assay to identify small molecule antagonists of the estrogen receptor beta (ER-beta) signaling pathway (AID 1259378; active = well fitted inhibition curve with a large enough effect in the signal ratio in the repeat runs, not every such curve was filed as active; the % refers to the signal ratio; also: potency is read from the fitted curve at half-maximal effect). The procedure, abridged: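 Antagonist mode: compounds added to beta-lactamase reporter HEK293T ER-beta-UAS cells stimulated with E2 (1nM final), 16 hr at 37C. LiveBLAzer B/G FRET substrate, 2 hours room temperature, fluorescence read-out.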

Test [12] is described as follows: qHTS assay to identify small molecule agonists of the androgen receptor (AR) signaling pathway in the presence of an antagonist - cell viability counter screen (AID 1259379). Also: nearly all actives have a fitted effect of over 25% in size. Also: potency is read from the fitted curve at half-maximal effect. The procedure, abridged: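 MDA-kb2 human breast carcinoma cells (stable MMTV-luciferase, AR/GR responsive) were seeded 3,000 cells/well, pre-incubated 5 hr at 37C without CO2, then given 3.0uM nilutamide and compounds at 15 concentrations for 16 hr. Viability was read by CellTiter-Fluor fluorescence.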

The nature of test [13]: qHTS assay to identify small molecule agonists of the estrogen receptor beta (ER-beta) signaling pathway - cell viability counter screen (AID 1259380). Also: nearly all actives have a fitted effect of over 30% in size. Also: potency is read from the fitted curve at half-maximal effect. The procedure, abridged:
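ER-beta-UAS-bla HEK293T cells in medium with 2% charcoal-stripped FBS were preincubated 6 hr at 37C, dosed with compound in DMSO for 16 hr, then after the bla read, CellTiter-Glo was added for 30 min at room temperature; luminescence recorded.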

Test [14] can be described thus: qHTS assay to identify small molecule antagonists of the estrogen receptor beta (ER-beta) signaling pathway - cell viability counter screen (AID 1259382). Also: nearly all actives have a fitted effect of over 55% in size. Also: potency is read from the fitted curve at half-maximal effect. The procedure, abridged:
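ER-beta-UAS-bla HEK293T cells (2,000/well, 2% charcoal-stripped FBS) were pre-incubated 6 hr at 37C, then given compound plus 1nM final 17-beta-estradiol for 16 hr. Viability was read in the same wells by CellTiter-Glo luminescence after 30 min at room temperature.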

Test [15] has as its target Estrogen receptor (Homo sapiens) (UniProt P03372). As to the kind of experiment: qHTS assay to identify small molecule agonists of the estrogen receptor alpha (ER-alpha) signaling pathway in the presence of an antagonist (AID 1259383; calls by dose curve; also: top concentration of the series differs between compounds; nearly all actives have a fitted effect of over 15% in size). An outline of the steps:
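VM7Luc4E2 cells (endogenous full-length ER-alpha, 4×ERE-luciferase) were precultured 5 days in phenol red-free medium with 10% charcoal-stripped FBS, given 10.0nM ICI-182,780 (final), then treated with compounds at 15 concentrations for 22hr at 37C; luminescence read with ONE-Glo.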

Test [16] can be described thus: qHTS assay to identify small molecule agonists or antagonists of the thyroid stimulating hormone receptor (TSHR) signaling pathway - wild type cell line counter screen (AID 1259384; calls by dose curve). The procedure, abridged: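 Counter screen in untransfected Hek293: compounds (15-point titration, triplicate) plus phosphodiesterase inhibitor Ro20-1724 added after 18 h plating; 30 min RT. Intracellular cAMP via competitive d2/cryptate immunoassay, 1 h incubation.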

For test [17], the target named is Thyrotropin receptor (Homo sapiens) (UniProt P16473). The test is described as follows: qHTS assay to identify small molecule antagonists of the thyroid stimulating hormone receptor (TSHR) signaling pathway (AID 1259385; calls by dose curve; also: nearly all actives have a fitted effect of over 20% in size; also: potency is read from the fitted curve at half-maximal effect). An outline of the steps:
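Antagonist mode: compound-treated TSHR-expressing HEK293 cells were stimulated with 1.5 ng/mL TSH (final) in presence of Ro20-1724 for 30 min at RT. HTRF cAMP detection after 1 h; each compound tested at 15 concentrations, triplicate.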

Test [18] is described as follows: qHTS assay to identify small molecule agonists of the estrogen receptor alpha (ER-alpha) signaling pathway in the presence of an antagonist - cell viability counter screen (AID 1259386). Also: nearly all actives have a fitted effect of over 30% in size. Also: potency is read from the fitted curve at half-maximal effect. An outline of the steps: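 VM7Luc4E2 cells (endogenous full-length ER-alpha, 4×ERE-luciferase) were held 5 days in phenol red-free medium with 10% charcoal-stripped FBS, plated, then given 10.0nM ICI-182,780 and compounds at 15 concentrations for 22hr at 37C; viability read by CellTiter-Fluor fluorescence.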

The target in test [19] is Androgen receptor (Homo sapiens) (UniProt P10275). As to the kind of experiment: qHTS assay to identify small molecule antagonists of the androgen receptor (AR) signaling pathway using the MDA cell line in the presence of 0.5 nM R1881 (AID 1259243). Also: nearly all actives have a fitted effect of over 50% in size. Also: potency is read from the fitted curve at half-maximal effect. An outline of the steps: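 MDA-kb2 human breast carcinoma cells carrying an MMTV-luciferase reporter (AR- and GR-responsive) were plated, rested 5 hr at 37C, dosed with compounds, then stimulated with 0.5 nM R1881 (final) for 16 hr; luminescence was read after ONE-Glo.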

Test [20] shares this target. The test is described as follows: qHTS assay to identify small molecule agonists of the androgen receptor (AR) signaling pathway in the presence of an antagonist (AID 1259381; calls by dose curve; also: nearly all actives have a fitted effect of over 15% in size; also: potency is read from the fitted curve at half-maximal effect). The procedure, abridged:
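MDA-kb2 human breast carcinoma cells carrying an MMTV-luciferase reporter (AR- and GR-responsive) were treated with compounds at 15 concentrations plus 3.0uM final nilutamide for 16hr at 37C without CO2; luminescence was read after ONE-Glo addition.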

Chain of Estrogen receptor beta (Homo sapiens) (Q92731 whole entry, looked up): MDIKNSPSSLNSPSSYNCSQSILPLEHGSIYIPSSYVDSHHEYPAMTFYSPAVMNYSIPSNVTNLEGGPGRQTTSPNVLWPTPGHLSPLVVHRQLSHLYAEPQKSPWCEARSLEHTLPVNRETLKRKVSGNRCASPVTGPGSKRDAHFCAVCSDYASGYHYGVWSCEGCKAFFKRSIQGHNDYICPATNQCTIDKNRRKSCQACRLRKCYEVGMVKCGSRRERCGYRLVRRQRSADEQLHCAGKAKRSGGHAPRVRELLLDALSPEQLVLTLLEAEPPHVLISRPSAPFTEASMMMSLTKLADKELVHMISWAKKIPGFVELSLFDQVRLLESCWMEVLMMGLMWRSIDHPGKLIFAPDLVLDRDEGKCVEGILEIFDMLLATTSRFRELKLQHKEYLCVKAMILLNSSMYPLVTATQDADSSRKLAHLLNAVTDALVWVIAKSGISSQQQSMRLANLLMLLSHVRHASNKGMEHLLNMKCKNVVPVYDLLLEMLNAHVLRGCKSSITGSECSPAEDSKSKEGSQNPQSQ
Chain of Estrogen receptor (Homo sapiens) (P03372 whole entry, looked up): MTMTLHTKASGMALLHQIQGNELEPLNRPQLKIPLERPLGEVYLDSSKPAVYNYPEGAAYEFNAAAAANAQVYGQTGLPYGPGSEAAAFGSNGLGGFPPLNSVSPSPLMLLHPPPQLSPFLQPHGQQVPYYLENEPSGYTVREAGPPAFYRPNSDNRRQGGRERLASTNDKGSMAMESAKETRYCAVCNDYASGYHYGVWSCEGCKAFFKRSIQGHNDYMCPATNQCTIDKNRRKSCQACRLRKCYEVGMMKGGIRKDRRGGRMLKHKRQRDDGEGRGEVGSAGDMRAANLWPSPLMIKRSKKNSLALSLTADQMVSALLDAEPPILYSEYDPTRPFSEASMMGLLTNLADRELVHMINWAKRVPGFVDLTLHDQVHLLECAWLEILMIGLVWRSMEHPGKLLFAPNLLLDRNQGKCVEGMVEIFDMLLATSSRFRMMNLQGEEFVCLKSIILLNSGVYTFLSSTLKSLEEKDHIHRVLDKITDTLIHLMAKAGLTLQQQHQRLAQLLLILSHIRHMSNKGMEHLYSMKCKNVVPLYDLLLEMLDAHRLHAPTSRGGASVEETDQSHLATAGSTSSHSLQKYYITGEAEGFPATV
Chain of Thyrotropin receptor (Homo sapiens) (P16473 whole entry, looked up): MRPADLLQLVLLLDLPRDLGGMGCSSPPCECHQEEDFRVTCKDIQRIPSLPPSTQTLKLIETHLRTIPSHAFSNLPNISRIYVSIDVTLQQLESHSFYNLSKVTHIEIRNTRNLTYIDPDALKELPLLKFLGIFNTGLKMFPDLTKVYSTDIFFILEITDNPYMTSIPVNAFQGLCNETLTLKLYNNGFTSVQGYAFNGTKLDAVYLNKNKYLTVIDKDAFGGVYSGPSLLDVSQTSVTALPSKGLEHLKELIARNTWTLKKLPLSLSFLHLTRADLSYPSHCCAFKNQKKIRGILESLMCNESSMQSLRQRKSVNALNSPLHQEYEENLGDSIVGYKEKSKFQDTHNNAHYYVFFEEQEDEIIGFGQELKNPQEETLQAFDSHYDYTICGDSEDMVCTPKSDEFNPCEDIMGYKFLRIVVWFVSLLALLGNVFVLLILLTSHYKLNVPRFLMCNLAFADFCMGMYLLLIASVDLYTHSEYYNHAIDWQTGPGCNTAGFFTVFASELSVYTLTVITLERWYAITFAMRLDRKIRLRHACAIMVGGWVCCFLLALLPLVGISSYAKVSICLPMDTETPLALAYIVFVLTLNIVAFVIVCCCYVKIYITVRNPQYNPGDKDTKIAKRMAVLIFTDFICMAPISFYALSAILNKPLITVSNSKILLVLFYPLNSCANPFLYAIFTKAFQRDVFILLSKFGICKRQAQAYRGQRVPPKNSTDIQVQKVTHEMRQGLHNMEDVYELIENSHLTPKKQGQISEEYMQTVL
Chain of Androgen receptor (Homo sapiens) (P10275 whole entry, looked up): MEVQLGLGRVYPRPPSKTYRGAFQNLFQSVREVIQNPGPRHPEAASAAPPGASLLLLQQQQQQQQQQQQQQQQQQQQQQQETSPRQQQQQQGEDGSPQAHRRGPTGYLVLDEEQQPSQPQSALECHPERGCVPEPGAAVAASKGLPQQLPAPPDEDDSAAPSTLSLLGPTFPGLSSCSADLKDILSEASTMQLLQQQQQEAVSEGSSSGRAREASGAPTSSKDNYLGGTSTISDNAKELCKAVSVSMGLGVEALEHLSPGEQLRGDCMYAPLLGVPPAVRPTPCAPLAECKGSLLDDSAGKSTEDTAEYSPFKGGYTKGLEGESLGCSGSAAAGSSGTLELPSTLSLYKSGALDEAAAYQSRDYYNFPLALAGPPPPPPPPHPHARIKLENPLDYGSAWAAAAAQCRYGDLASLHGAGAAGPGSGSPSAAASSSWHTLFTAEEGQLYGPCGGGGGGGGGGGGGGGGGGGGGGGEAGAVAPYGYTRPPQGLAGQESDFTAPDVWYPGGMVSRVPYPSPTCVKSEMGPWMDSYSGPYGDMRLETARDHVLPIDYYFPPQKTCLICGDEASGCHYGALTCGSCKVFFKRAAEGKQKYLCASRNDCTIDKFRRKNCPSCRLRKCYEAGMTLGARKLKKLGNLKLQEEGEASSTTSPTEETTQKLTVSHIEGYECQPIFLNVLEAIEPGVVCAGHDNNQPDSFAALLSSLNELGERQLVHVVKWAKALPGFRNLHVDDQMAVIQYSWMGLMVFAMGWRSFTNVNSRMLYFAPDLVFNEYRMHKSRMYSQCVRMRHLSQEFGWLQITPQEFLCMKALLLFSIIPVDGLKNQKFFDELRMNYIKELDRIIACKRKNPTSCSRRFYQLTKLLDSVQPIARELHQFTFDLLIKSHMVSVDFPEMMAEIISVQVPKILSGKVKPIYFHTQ

Regarding `CC(=O)SC[C@@H](Cc1ccccc1)C(=O)NCC(=O)OCc1ccccc1`, the Potency entry in test [1], in [2], in test [3], in [4], in test [5] and in test [6] was “inactive” each time. Also, the Potency result in [7], in test [8], in test [9], in [10], in test [11] and in test [12] was “inactive” each time. In addition, the Potency entry in test [13], in test [14], in test [15] and in test [18] was “inactive” throughout. The call in [16] was inactive. For the same compound, the Potency in test [17] is 23.7 µM (active).

As for `C[C@@H]1C[C@H]2[C@@H]3CCC4=CC(=O)C=C[C@]4(C)[C@@]3(Cl)[C@@H](O)C[C@]2(C)[C@@]1(OC(=O)c1ccco1)C(=O)CCl`, the Potency result in [1], in test [19], in test [3], in [4], in test [5] and in test [8] was “inactive” in each case. The Potency entry in [10], in test [17] and in test [18] was “inactive” in each case. The Potency in [13] is 8.41 µM (active). Moreover, in test [16], the call was inactive.

On to `O=C1C=CC(=O)N1`, for which the Potency in [1] is 49.8 µM (active); in test [2], 55.9 µM (active); in test [6] it was 5.59 µM (active); in [7], 7.04 µM (active); in test [9] it was 1.58 µM (active); in [11], 28 µM (active). Also, the Potency is 49.8 µM (active) in test [12]; 55.9 µM (active) in test [13]; 8.86 µM (active) in [20]; 28 µM (active) in [14]; 70.4 µM (active) in test [18]. Further, the Potency result in test [19], in test [4], in test [8] and in [15] was “inactive” throughout. Besides, in test [16], the call was inactive.

`CCCCCOc1ccccc1/C(=C\SC)n1ccnc1`: the Potency entry in test [1], in [4], in test [5], in test [6], in [7] and in [8] was “inactive” throughout. Further, the Potency entry in test [9], in test [10], in [12], in [20], in [15] and in test [17] was “inactive” in each case. In addition, in test [18], the Potency entry is “inactive”. In addition, the Potency in test [19] was 21.1 µM (active); in test [11] it was 10.6 µM (active).

Turning to `Oc1ccc2c(c1)-c1ccccc1C2`, the Potency result in test [1], in test [4], in test [5], in [7], in [8] and in [12] was “inactive” in each case. Also, the Potency result in test [13], in [20], in [14], in test [17] and in test [18] was “inactive” in each case. Further, the Potency in test [19] was 7.7 µM (active); in test [9], 13.7 µM (active). Moreover, the call in test [16] was inactive.

With `C[C@@H](NCCCc1cccc(C(F)(F)F)c1)c1cccc2ccccc12`, the Potency in [1] is 23.7 µM (active); in test [19], 18.8 µM (active); in test [9], 18.8 µM (active); in test [11], 10.6 µM (active); in test [12], 29.8 µM (active); in test [13], 21.1 µM (active). Moreover, in test [14], the Potency is 18.8 µM (active). The Potency entry in [3], in test [4], in test [5], in test [8], in [10] and in [20] was “inactive” in each case. For the same compound, the Potency result in [15] and in [18] was “inactive” in each case. The compound was called inactive in test [16].

`O=C1CCCc2c1cc1ccc3cccc4ccc2c1c34`: the Potency result in [1], in [2], in test [7], in test [8], in test [9] and in [20] was “inactive” throughout. Further, the Potency result in [14], in test [15], in test [17] and in test [18] was “inactive” each time. Moreover, the Potency was 9.81 µM (active) in test [19] and 31 µM (active) in test [13]. In test [16], the result was inactive.
